GLP1R cytotox = cytotoxic in the GLP-1 receptor inverse agonist counter-screen | 410,000 compounds, 0.13% hits | HEK293 cAMP-luciferase reporter cells, luminescence, 24 h | AID 624418 | Potency, µM (top dose mostly 38.3 µM), inactives show top-dose activity change, negative = inhibition, most hits filed as inhibitors;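 note: loss of luciferase light is scored as toxicity; % is set by controls: 0 for no effect and ±100 for the full control effect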
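MLSMR compounds, 24 hr on cells at 37 deg C/5% CO2; luminescence after luciferase reagent (12 min RT). Inhibition counted as the undesired cytotoxic outcome.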
BRCA1 expr act = activators of BRCA1 expression | MCF7-BRCA1-FFLuc reporter, luminescence, 48 h; response scale: scaled: vehicle 0%, 10 µM genistein 100% | Potency, µM (titrated, usually from 46.1 µM), for inactives: top-dose activation, most hits filed as activators | 380,000 compounds, 1.1% hits; note: nearly all actives have a fitted effect of over 80% in size
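MCF7-BRCA1-FFLuc, 2000 cells/well; 2 h attach, 37 °C/5% CO2; compound 48 h; luciferase substrate 15 min; luminescence end-point. Norm. to genistein 10 microM max activation and DMSO; concentration-response curves fitted.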
GLP1R ag = activates the human GLP-1 receptor; P43220; HEK293 GLP-1R CRE-luciferase, luminescence, 4-6 h; cells express a hypersensitive GLP-1R form; Potency, µM (titrated, usually from 45.6 µM), for inactives: top-dose activation, actives largely listed as activators; 380,000 compounds, 0.007% hits; AID 624172; note: % of control where 0% means no effect
Target sequence (P43220 whole entry, looked up): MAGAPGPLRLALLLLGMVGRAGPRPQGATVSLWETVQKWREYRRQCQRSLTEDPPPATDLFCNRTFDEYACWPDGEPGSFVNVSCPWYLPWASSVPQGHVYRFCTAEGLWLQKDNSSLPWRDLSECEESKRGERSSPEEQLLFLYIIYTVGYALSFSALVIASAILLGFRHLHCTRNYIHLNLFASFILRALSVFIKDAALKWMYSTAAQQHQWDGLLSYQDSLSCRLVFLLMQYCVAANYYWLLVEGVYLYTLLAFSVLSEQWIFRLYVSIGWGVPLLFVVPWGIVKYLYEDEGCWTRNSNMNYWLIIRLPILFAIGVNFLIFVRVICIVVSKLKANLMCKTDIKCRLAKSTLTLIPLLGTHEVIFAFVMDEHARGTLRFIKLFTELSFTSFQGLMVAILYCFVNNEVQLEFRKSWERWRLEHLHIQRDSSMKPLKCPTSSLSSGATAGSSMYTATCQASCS
Mito fusion yeast = inhibitors of mitochondrial division or activators of mitochondrial fusion | AID 485298 | S. cerevisiae fusion-defective mutant growth rescue, CellTiterGlo 48 h | 320,000 compounds, 0.23% hits | Potency, µM (titrated, usually from 46.1 µM), without a hit: at the highest dose growth rescue (activation), actives largely listed as activators; note: % of control where 0% means no effect; nearly all actives have a fitted effect of over 45% in size
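S. cerevisiae fusion-defective temperature-sensitive mutants (e.g. fzo1-1, mgm1-5) grown 48 h at 37C in YPEG (ethanol/glycerol non-fermentable) medium with 23 nl compound per well; growth rescue read as CellTiterGlo luminescence.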
GLP1R inv ag = inverse agonists of human GLP-1 receptor; P43220; HEK293 GLP-1R CRE-luciferase, luminescence, 24 h; GLP-1R form is constitutively active; Potency, µM (doses to about 38.3 µM), inactives show top-dose activity change, negative = inhibition, usual class: inhibitors; 410,000 compounds, 1.6% hits; AID 624417; note: % is set by controls: 0 for no effect and ±100 for the full control effect; nearly all actives have a fitted effect of over 55% in size
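Seeding at 200 cells/uL, 12 h culture, 24 hr compound treatment, then luciferase reagent and a luminescence read; cells are HEK293 stably expressing a constitutively active GLP-1R plus cAMP-responsive luciferase.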
* marks the source's active call; other numbers are inactive results; i = inactive; ? = inconclusive; . = no result shown. Shown are actives, neighbours in structure and some others; about 2.8% of the full set was active somewhere. Calls come from the whole dose curve; as a rule, active = well fitted curve in the direction sought with a large enough effect; inconclusive = small, poorly fitted or top-dose-only effect, or another doubt; inactive = no such curve, though single readings can be large; an effect the other way counts as inactive or inconclusive. Potency is the fitted concentration of half-maximal effect.

SMILES	GLP1R cytotox	BRCA1 expr act	GLP1R ag	Mito fusion yeast	GLP1R inv ag
COCCNC(=O)CSc1ccc(C)cc1	-8%	2%	4%	-1%	1%
Cc1cn([C@H]2C[C@H](O)[C@@H](CNCc3ccccc3)O2)c(=O)[nH]c1=O	4%	6%	-2%	.	-17%
CCOC(=O)c1c(CN2CCN(C)CC2)n(-c2ccccc2)c2cc(Br)c(O)cc12	13%	-13%	4%	1%	?
COCCCn1c(SCC(=O)Nc2cccc(C)n2)nnc1-c1ccco1	-17%	-2%	-6%	-7%	-10%
Cc1ccc(S(=O)(=O)N2CCCCC2)cc1C(=O)N(CCc1ccccc1)Cc1ccccc1	10%	-52%	-6%	28%	4.5µM*
CCC(CC)c1nnc(NC(=O)CSCc2c(C)noc2C)s1	4%	-7%	0%	.	-5%
CC(C)(C)C(=O)NC1CCN(CC(=O)Nc2ccc3c(c2)OCO3)CC1	5%	21%	4%	0%	-16%
CC1CCC(C(C)C)C(OP(=O)(c2ccc(N(C)C)cc2)C(O)c2cccnc2)C1 (centres undefined)	.	.	.	-17%	.
COc1ccccc1N(C)S(=O)(=O)c1ccc(Cl)c(C(=O)N2CCC2)c1	4%	-1%	3%	-1%	-10%
O=[N+]([O-])c1ccccc1CS(=O)(=O)c1ccccc1	5%	13%	1%	0%	14%
O=C(CSc1nc2ccccc2s1)N1c2ccccc2Sc2ccc(Cl)cc21	0%	-35%	-3%	0%	-20%
CC1(C(=O)NCc2ccccc2)Cc2c(-c3ccc4c(c3)OCO4)ccnc2O1 (centres undefined)	-25%	-49%	10%	.	2.8µM*
NS(=O)(=O)c1cc(-c2nn[nH]n2)c(NCc2cccs2)cc1Cl	.	.	-5%	.	.
COc1ccc(-c2[nH]c(-c3ccc(F)cc3)nc2SCC(=O)NC2CCCC2)cc1	-20%	-58%	4%	24%	7.9µM*
O=C(NC1CCN(C(=S)NCc2ccco2)CC1)C12CC3CC(CC(C3)C1)C2	-18%	-1%	-1%	0%	0%
Cc1ccc(-c2cc(C(=O)N3CCCC3)no2)cc1	11%	-59%	-13%	-2%	4µM*
CCc1ccc(C(C)NC(=O)c2ccc3c(c2)OCO3)cc1 (centres undefined)	-3%	0%	12%	3%	11µM*
CC(C)CCNC(=O)C(c1ccc(O)cc1)N(Cc1cccs1)C(=O)C1COc2ccccc2O1 (centres undefined)	?	-74%	-21%	5%	11µM*
CC1CN(C(=O)Cn2c(C(F)(F)F)nc3ccccc32)CC(C)O1 (centres undefined)	-15%	16%	0%	-3%	-3%
C/C(=N/OC(=O)c1ccc(Cl)cc1Cl)c1oc(C)nc1C	0%	-8%	10%	-3%	16%
COc1cc(C(=O)Nc2nc(-c3cccs3)cs2)cc(OC)c1OC	?	-52%	-1%	14µM*	?
O=C(CSc1nccc(=O)[nH]1)Nc1cc(C(F)(F)F)ccc1N1CCOCC1	1%	0%	13%	-6%	25%
CC(C)(C)[C@H](N)C(=O)N[C@H]1CCC2C3CC=C4C[C@@H](O)CC[C@]4(C)C3CC[C@@]21C (some centres undefined)	?	-85%	-2%	.	?
CCCCc1nnc(NC(=O)C2=COCCO2)s1	-23%	?	0%	0%	-8%
O=C(/C=C\c1ccco1)c1ccc(NC(=O)c2ccco2)cc1	-10%	1.8µM*	17%	9%	12%
SMILES	GLP1R cytotox	BRCA1 expr act	GLP1R ag	Mito fusion yeast	GLP1R inv ag
COc1cc(/C=C2\SC(=S)N(C(Cc3ccccc3)C(=O)O)C2=O)ccc1O (centres undefined)	10µM*	-3%	-4%	0%	-4%
Cc1ccc(C(=O)N(CCN2CCCCC2)CC2CCCN(C3CCCC3)C2)s1 (centres undefined)	?	2%	45%	1%	8.9µM*
Oc1cccc(C(Nc2ccccn2)c2ccc3cccnc3c2O)c1Cl (centres undefined)	-6%	.	.	.	?
N#Cc1ccc(C(C(=O)NCc2ccccc2)n2c(=O)c(-c3cc4ccccc4[nH]3)nc3ccccc32)cc1 (centres undefined)	i	.	.	.	?
Cc1ccccc1Nc1cc(C(=O)NCc2cccs2)c2ccccc2n1	3%	.	.	.	?
O=C(Nc1nnc(SCc2ccc(F)cc2)s1)c1ccccn1	5.6µM*	8%	?	1%	?
COc1ccc(C(=O)C/C(=C\C(=O)c2ccc(C)cc2)c2ccccc2)cc1	1%	-80%	0%	-5%	4.5µM*
O=S(=O)(NCC(Nc1ccc(Cl)cc1)c1ccccc1)c1ccc(Cl)cc1 (centres undefined)	2%	-36%	-54%	-3%	?
CC(C)NC(=O)Nc1ccc2c(c1)C(=O)N([C@H](C)CO)C[C@H](C)[C@@H](CN(C)Cc1ccc(C(F)(F)F)cc1)OCCCC[C@H](C)O2	-27%	13%	2%	.	10µM*
CCN1C(=O)C(CC(=O)Nc2ccc(Br)cc2)N(CCCc2ccccc2)C1=S (centres undefined)	?	-71%	-10%	-17%	2µM*
O=C(NCC(=O)N(c1ccc(Cl)cc1)C(C(=O)NC1CCCC1)c1cccnc1)c1ccco1 (centres undefined)	12%	-50%	6%	5%	5%
CCOC(=O)N1CCN(c2nc3ccccc3n3cnnc23)CC1	-1%	2%	3%	25µM*	16%
Oc1ccccc1-c1nc2ccccc2nc1-c1ccccc1	-3%	0%	24%	10%	11µM*
COc1ccc(C2C=C(C34CC5CC(CC(C5)C3)C4)NC(=S)N2)cc1 (centres undefined)	?	3%	8%	11µM*	?
COc1ccc(S(=O)(=O)N2CCCCCC2)cc1C(=O)N(C)CC(=O)Nc1ccc(Cl)c(Cl)c1	-20%	-52%	4%	-3%	10µM*
COC(=O)c1sccc1S(=O)(=O)N(CC(=O)Nc1cc(F)ccc1F)c1ccc(C)c(C)c1	1%	.	.	.	?
Cc1ccc2cc3cc(C(=O)NC4CCCCC4)oc3nc2c1	-21%	4µM*	-2%	4%	7%
CCCN(CCC)Cc1c(C(=O)N/N=C/c2cccs2)nnn1-c1nonc1N	-7%	-14%	8%	0%	?
Cc1ccccc1-c1cnc(C(O)c2ccccc2)[nH]1 (centres undefined)	3%	4.5µM*	20%	.	10%
CCn1c(C)cs/c1=N\S(=O)(=O)c1ccccc1	12%	-11%	2%	9%	24%
CCOc1ccccc1N1CCN(C(=S)NCc2ccc(Cl)cc2)CC1	0%	-12%	21%	-4%	11µM*
CCOC(=O)c1sc(-c2ccc(F)cc2)cc1N	2%	11µM*	13%	-9%	5%
O=C(NC1CCCC1)C(c1ccccc1F)N(C(=O)Cc1cccs1)c1ccc2c(c1)OCCO2 (centres undefined)	5%	-27%	4%	5%	10µM*
C=CCNC(=S)N/N=C/c1ccc(C)c([N+](=O)[O-])c1	7.9µM*	-17%	18%	16%	?
Clc1ccc(-c2csc(N3CCOCC3)n2)cc1	33%	7.1µM*	16%	-10%	26%
COC(=O)C1=C(N)Oc2cc(C)n(Cc3ccncc3)c(=O)c2C1c1cccnc1 (centres undefined)	5%	-18%	1%	.	10%
COc1cccc(CNC(=S)Nc2ccc(Cl)cc2C)c1	?	3%	0%	-15%	?
